TDP1 cell CPT: growth inhibition of DT40 Tdp1-/-;hTDP1 cells with camptothecin (screen for TDP1 inhibitors); AID 686979; 420,000 tested, 12% active; Potency, µM (titrated, usually from 46.2 µM), for inactives: top-dose activity change, negative = growth inhibition, actives largely listed as inhibitors; chicken DT40 Tdp1-/-;hTDP1 cells + 20 nM CPT, ATP luminescence, 48 h; note: potency is the fitted concentration of half-maximal effect; nearly all actives have a fitted effect of over 55% in size
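Chicken DT40 Tdp1-/- cells complemented with human TDP1, 400 cells/well, exposed to compounds plus 20 nM camptothecin for at least 48 h at 37 C; viability read as ATP content by CellTiter-Glo luminescence.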
HT1080NT lethal: kills 2HG-producing HT-1080-NT fibrosarcoma cells; AID 686970; 360,000 tested, 1.6% active; HT-1080-NT fibrosarcoma viability, CellTiter-Glo ATP luminescence, 48 h; Potency, µM (highest dose often 46.1 µM), inactives show top-dose activity, negative = less viability, usual class: cytotoxic;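 note: NT is the 2HG producing partner of a matched IDH1 knockdown line; potency is the fitted concentration of half-maximal effect; 0% = DMSO-treated cells and -100% = media-only wells without cells; nearly all actives have a fitted effect of over 55% in size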
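Fibrosarcoma NT cells, 750 per well in 5% FBS RPMI, were exposed to compound for 48 hours. Viability: CellTiter-Glo luminescence.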
uPA generation: blocks generation of uPA at the cell surface | cell surface uPA generation assay, qHTS | Potency, µM (doses to about 38.3 µM), without a hit: top-dose activity change, negative = inhibition, hits mostly inhibitors | 330,000 tested, 0.31% active; active = well fitted inhibition curve with a large enough effect; inconclusive = small, poorly fitted or top-dose-only effect; inactive = no such curve, though single readings can be large or run the other way; tested in mouse RAW 264.7 cells; note: potency is the fitted concentration of half-maximal effect; nearly all actives have a fitted effect of over 55% in size
HT1080 IDH1KD tx: toxicity to HT-1080 IDH1 knockdown cells (counter line). HT-1080 IDH1 knockdown viability, ATP luminescence, 48 h. Potency, µM (highest dose often 46.1 µM), for the others: at the highest dose activity, negative = toxicity, actives largely listed as cytotoxic. 360,000 tested, 2% active;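 note: potency is the fitted concentration of half-maximal effect; 0% = DMSO wells and -100% = cell-free medium wells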
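In this qHTS, HT-1080 cells depleted of IDH1 are exposed for 48 h at 37 °C to compound titrations. Toxicity is scored from CellTiter-Glo luminescence, with DMSO as full viability and medium alone as none.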
TDP1 cell noCPT: qHTS for Inhibitors of human tyrosyl-DNA phosphodiesterase 1 (TDP1): qHTS in cells in absence of CPT. DT40 Tdp1-/- hTDP1 cells, no CPT, ATP luminescence, 48 h. AID 686978, 2013. 420,000 tested, 15% active. Potency, µM (doses to about 46.2 µM), for inactives: top-dose activity change, negative = growth inhibition, usual class: inhibitors; note: potency is the fitted concentration of half-maximal effect; nearly all actives have a fitted effect of over 55% in size
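Seeded 400 DT40-hTDP1 cells/well (vehicle DMSO, no 20 nM CPT); pinned compounds; ≥48 hr at 37 °C; CellTiter-Glo luminescence as viability measure.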
IL1B secr inh: inflammasome signaling inhibition, IL-1 beta readout; THP-1 LPS/ATP IL-1B secretion, AlphaLISA, 16 h; hits give low values; activity change, % at 57.5 µM; 360,000 tested, 4.7% active; AID 743279; in the data active = activity change below about -50%; inconclusive = mostly about -30% to -49%
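Secreted IL-1B measured by AlphaLISA bead assay after 16 h compound exposure of THP-1 cells; compounds (final up to 57.5 uM) added 1 h before LPS (250 ng/mL) and ATP (1.25 mM) stimulation; lower signal means less secretion.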
* = called active by the depositor; ? = inconclusive; · = no result shown; [ ] = dose if it differs, or a comment. Shown are actives, neighbours in structure and some others; about 19% of the full set was active somewhere. Unless noted, calls come from the whole dose curve; as a rule, active = well fitted curve in the direction sought with a large enough effect; inconclusive = small, poorly fitted or top-dose-only effect, or another doubt; inactive = no such curve, though single readings can be large; an effect the other way counts as inactive or inconclusive. Unless noted, % is set by controls: 0 for no effect and ±100 for the full control effect.

SMILES	TDP1 cell CPT	HT1080NT lethal	uPA generation	HT1080 IDH1KD tx	TDP1 cell noCPT	IL1B secr inh
CC(C)(C)CN1CCC(Oc2cccc(C(=O)N3CCNC(=O)C3(C)C)c2)CC1	-10%	1%	-1%	3%	13%	18
O=C(NNC(=O)c1cc2ccccc2oc1=O)c1ccccc1[N+](=O)[O-]	-16%	15%	-1%	11%	18%	-5
C/C(Cl)=C\Cn1c(Nc2ccccc2)nc2c1c(=O)n(C)c(=O)n2C	11µM*	0%	4%	2%	?	-6
Cc1cccc(C)c1OCC(O)Cn1ccnc1C (stereo not drawn)	?	-7%	4%	-4%	?	-3
COc1ccc(-c2cn3c(n2)sc2cc(C(=O)NCCCN4CCCCC4)ccc23)cc1	1µM*	·	·	·	0.73µM*	·
O=C(COc1ccccc1Cl)NC(=S)N1CCc2ccccc21	-23%	11µM*	-4%	?	?	36
CC(=O)Nc1ccccc1C(=O)N1CCN(c2cccc(C)c2C)CC1	-28%	-4%	18%	11%	1%	-27
Cc1cc2c(cc1C)C(=O)C(Br)=C(N)C2=O	26µM*	-20%	-3%	-15%	16µM*	-12
CSCc1cccc(C(=O)OC(C)C(=O)Nc2c(C)n(C)n(-c3ccccc3)c2=O)c1 (stereo not drawn)	16%	11%	?	4%	6%	-20
COc1cc(C(=O)NCCOc2cc(C)cc(C)c2)cc(OC)c1OC	4.1µM*	12µM*	2.5µM*	7.3µM*	2.9µM*	27
Cc1nn(C)cc1/C=N/NC(=S)Nc1ccc(Cl)cc1Cl	0.52µM*	-9%	3%	-12%	?	27
Cc1[nH][nH]c(=O)c1N=Nc1ccc(S(N)(=O)=O)cc1	-18%	3%	-7%	-1%	-4%	25
O=C(Cc1cccc(NC(=O)C2CCCN(C(=O)CCc3ccccc3)C2)c1)Nc1cccc(C(=O)N2CCCC2)c1 (stereo not drawn)	18µM*	-2%	3%	0%	23µM*	24
Cc1[nH]c2ccccc2c1C(=O)/C=C\c1ccccc1Cl	21µM*	?	-7%	?	?	-101*
CCc1ccc([C@@H]2C[C@H]3[C@@H](CN2S(=O)(=O)c2ccc(C)cc2)C(=O)C[C@@H](c2ccc(C)cc2)N3S(=O)(=O)c2ccc(C)cc2)cc1	-9%	1%	·	15%	?	91
CCOc1ccc(NS(=O)(=O)c2ccc(C(=O)N(C)CC(=O)Nc3cccc(OC)c3)cc2)cc1	18µM*	-3%[9.24 µM]	?	?	16µM*	13
O=C(NC1CCSC1)c1cccc(Cl)c1 (stereo not drawn)	30%	4%	-1%	1%	-3%	-17
C[C@@H]1CN([C@H](C)CO)C(=O)CCCn2nncc2CO[C@H]1CN(C)Cc1ccccc1	12%	9%	·	-3%	-19%	12

Assay outcomes deposited in PubChem BioAssay by National Center for Advancing Translational Sciences (NCATS).
